“And” between values parts separate entries of the source, which are not always exact repeats. Equal entries are not always repeated. Out of some 5,500 compounds screened, about 2,000 (36%) were called active. Not shown: some 18% with an inconclusive outcome. No stated cut-off is given here; in the data, active means normalized growth mostly below about 0.91 (no sharp cut-off); inconclusive means no clear call, values can overlap the other calls; inactive means mostly above about 0.92. This is one part of the list.
Assay: chemical genetic growth profiling, strain panel (AID 1159580);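 further: tested at 20 µM; growth read once vehicle control cultures reached saturation at 30 °C; 1 = growth at the plate median or of vehicle wells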
Settings: S. cerevisiae deletion strains, growth OD

Measured: normalized growth

O=C(O)c1ccccc1C(=O)Nc1ccc(S(=O)(=O)Nc2nccs2)cc1
inactive: locus YAL013W, strain DEP1, stronger effect = lower value 1.01 | locus YAL021C, strain ccr4, stronger effect = lower value 0.977 | locus YAL026C, strain drs2, stronger effect = lower value 0.986 | locus YAL030W, strain snc1, stronger effect = lower value 0.987 | locus YBL061C, strain skt5, stronger effect = lower value 0.968 | locus YBR009C, strain hhf1, stronger effect = lower value 0.994 | locus YBR021W, strain FUR4, stronger effect = lower value 1.01 | locus YBR023C, strain chs3, stronger effect = lower value 0.966 | locus YBR171W, strain sec66, stronger effect = lower value 0.978 | locus YBR229C, strain ROT2, stronger effect = lower value 1 | locus YBR231C, strain swc5, stronger effect = lower value 0.985 | locus YBR279W, strain paf1, stronger effect = lower value 0.991 | locus YCL011C, strain gbp2, stronger effect = lower value 0.978 | locus YCL016C, strain dcc1, stronger effect = lower value 0.954 | locus YCL029C, strain bik1, stronger effect = lower value 0.994 | locus YCL061C, strain MRC1, stronger effect = lower value 0.971 | locus YCL069W, strain vba3, stronger effect = lower value 0.988 | locus YCR088W, strain abp1, stronger effect = lower value 0.987 | locus YDL005C, strain med2, stronger effect = lower value 0.973 | locus YDL035C, strain GPR1, stronger effect = lower value 1.02 | locus YDL040C, strain nat1, stronger effect = lower value 0.977 | locus YDL074C, strain BRE1, stronger effect = lower value 1.01 | locus YDL101C, strain DUN1, stronger effect = lower value 1.01 | locus YDL134C, strain PPH21, stronger effect = lower value 1 | locus YDL185W, strain tfp1, stronger effect = lower value 0.995 | locus YDL192W, strain arf1, stronger effect = lower value 0.998 | locus YDR001C, strain nth1, stronger effect = lower value 0.987 | locus YDR069C, strain doa4, stronger effect = lower value 0.975 | locus YDR101C, strain arx1, stronger effect = lower value 0.984 | locus YDR137W, strain rgp1, stronger effect = lower value 0.963 | locus YDR159W, strain sac3, stronger effect = lower value 0.992 | locus YDR162C, strain NBP2, stronger effect = lower value 1 | locus YDR195W, strain ref2 0.996 | locus YDR297W, strain sur2, stronger effect = lower value 0.988 | locus YDR318W, strain mcm21, stronger effect = lower value 0.999 | locus YDR334W, strain swr1, stronger effect = lower value 0.966 | locus YDR335W, strain msn5, stronger effect = lower value 0.984 | locus YDR388W, stronger effect = lower value 0.993 | locus YDR392W, strain spt3, stronger effect = lower value 0.93 | locus YDR502C, strain sam2, stronger effect = lower value 1 | locus YEL003W, strain gim4, stronger effect = lower value 1.01 | locus YEL037C, strain rad23, stronger effect = lower value 0.981 | locus YEL061C, strain CIN8 (second series), stronger effect = lower value 0.99 | locus YEL061C, strain CIN8, stronger effect = lower value 1.01 | locus YER015W, strain faa2, stronger effect = lower value 0.96 | locus YER016W, strain bim1, stronger effect = lower value 0.993 | locus YER110C, stronger effect = lower value 0.998 | locus YER111C, strain swi4, stronger effect = lower value 0.973 | locus YER155C, strain BEM2 (second series), stronger effect = lower value 0.981 | locus YER155C, strain BEM2, stronger effect = lower value 0.995 | locus YER167W, strain BCK2, stronger effect = lower value 0.996 | locus YFR010W, strain ubp6, stronger effect = lower value 0.999 | locus YGL078C, strain dbp3, stronger effect = lower value 0.994 | locus YGL086W, strain mad1, stronger effect = lower value 0.991 | locus YGL167C, strain pmr1, stronger effect = lower value 0.962 | locus YGL173C, strain kem1, stronger effect = lower value 0.959 | locus YGL227W, strain vid30, stronger effect = lower value 0.985 | locus YGL240W, strain doc1, stronger effect = lower value 0.992 | locus YGL248W, strain PDE1, stronger effect = lower value 1 | locus YGL253W, strain hxk2, stronger effect = lower value 0.984 | locus YGR135W, strain pre9, stronger effect = lower value 0.995 | locus YGR229C, strain SMI1, stronger effect = lower value 1.01 | locus YGR252W, strain gcn5, stronger effect = lower value 0.995 | locus YHR013C, strain ard1, stronger effect = lower value 0.949 | locus YHR027C, strain rpn1, stronger effect = lower value 0.977 | locus YHR030C, strain SLT2, stronger effect = lower value 1 and 1.03 | locus YHR079C, strain IRE1 (second series), stronger effect = lower value 0.995 | locus YHR079C, strain IRE1, stronger effect = lower value 1.05 | locus YHR094C, strain hxt1, stronger effect = lower value 0.994 | locus YHR129C, strain ARP1, stronger effect = lower value 1 | locus YHR142W, strain chs7, stronger effect = lower value 0.959 | locus YHR200W, strain rpn10, stronger effect = lower value 0.995 | locus YIL066C, strain RNR3, stronger effect = lower value 1.01 | locus YIL073C, strain SPO22, stronger effect = lower value 1.01 | locus YIL125W, strain kgd1, stronger effect = lower value 0.991 | locus YIR030C, strain dcg1, stronger effect = lower value 0.993 | locus YJL092W, strain hpr5, stronger effect = lower value 0.983 | locus YJL095W, strain BCK1 (second series), stronger effect = lower value 0.982 | locus YJL095W, strain BCK1, stronger effect = lower value 1.02 and 1.01 | locus YJL115W, strain asf1, stronger effect = lower value 0.973 | locus YJL129C, strain trk1, stronger effect = lower value 0.976 | locus YJL134W, strain LCB3, stronger effect = lower value 1 | locus YJL154C, strain vps35, stronger effect = lower value 0.979 | locus YJL164C, strain tpk1, stronger effect = lower value 0.991 | locus YJL166W, strain qcr8, stronger effect = lower value 0.985 | locus YJL168C, strain set2, stronger effect = lower value 0.993 | locus YJL187C, strain SWE1 (second series), stronger effect = lower value 1.02 | locus YJL187C, strain SWE1, stronger effect = lower value 0.979 | locus YJR043C, strain POL32, stronger effect = lower value 0.995

— PubChem BioAssay AID1159580 (chemical genetic matrix, 2015)
